# Records with an inconclusive call do not appear. Activity calls are given as the source filed them. Calls follow the shape of the dose curve; as a rule, active = well fitted curve in the direction sought with a large enough effect; inconclusive = small, poorly fitted or top-dose-only effect, or another doubt; inactive = no such curve, though single readings can be large; an effect the other way counts as inactive or inconclusive.
# Molecular target: Ubiquitin carboxyl-terminal hydrolase 1 (Homo sapiens) (UniProt O94782)
# Sequence (O94782 whole entry, looked up): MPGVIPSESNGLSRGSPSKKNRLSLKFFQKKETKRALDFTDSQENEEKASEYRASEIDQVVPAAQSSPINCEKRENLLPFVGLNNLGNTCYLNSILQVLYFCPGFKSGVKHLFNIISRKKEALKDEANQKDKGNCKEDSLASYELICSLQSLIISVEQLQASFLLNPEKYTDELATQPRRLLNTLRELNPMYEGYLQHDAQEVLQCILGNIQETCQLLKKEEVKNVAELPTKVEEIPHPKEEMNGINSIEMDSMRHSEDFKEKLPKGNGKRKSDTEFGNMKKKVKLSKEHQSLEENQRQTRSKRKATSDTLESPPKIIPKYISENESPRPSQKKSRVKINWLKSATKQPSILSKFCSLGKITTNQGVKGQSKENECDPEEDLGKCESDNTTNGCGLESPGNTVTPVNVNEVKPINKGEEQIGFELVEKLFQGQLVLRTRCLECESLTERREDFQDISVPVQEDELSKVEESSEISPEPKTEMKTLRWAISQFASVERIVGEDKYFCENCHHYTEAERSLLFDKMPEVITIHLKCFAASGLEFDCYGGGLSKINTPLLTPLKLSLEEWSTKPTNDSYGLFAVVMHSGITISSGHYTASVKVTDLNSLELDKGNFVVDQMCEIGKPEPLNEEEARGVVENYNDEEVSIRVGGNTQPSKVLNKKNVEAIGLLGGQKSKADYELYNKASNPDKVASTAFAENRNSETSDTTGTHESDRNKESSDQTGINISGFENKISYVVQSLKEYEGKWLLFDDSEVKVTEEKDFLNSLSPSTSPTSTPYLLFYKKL
# Test: Inhibitors of USP1/UAF1: Pilot qHTS (AID 504865); also: nearly all actives have a fitted effect of over 35% in size; also: potency is read from the fitted curve at half-maximal effect;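 as to activity change, negative = inhibition: rhodamine fluorescence freed from ubiquitin-rhodamine substrate followed over time; top concentration of the series differs between compounds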
# Conditions: purified USP1/UAF1, Ub-rhodamine cleavage fluorescence; series mostly up to 114 µM; activity change, negative = inhibition: at the top concentration
# In short: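 Enzyme-free wells gave the negative control, while test wells held 1nM USP1/UAF1 preincubated with compound for 15 min at room temperature. Ub-Rho at 150nM final started the reaction, and fluorescence at 480/540 nm was recorded kinetically.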
# % is scaled to controls: 0 for no effect and ±100 for the full control effect.
Compound,Potency,"activity change, negative = inhibition"
C=CCN(C1=NCCN1)c1c(Cl)cccc1Cl,inactive,
CC(N)Cc1ccc(O)cc1 (centres undefined),,4.66% (inactive)
CCC1(c2ccccc2)C(=O)NC(=O)NC1=O,,-3.56% (inactive)
CCC1(c2ccccc2)C(=O)NC(=O)N(C(=O)c2ccccc2)C1=O (centres undefined),,0.385% (inactive)
[N-]=[N+]=CC(=O)OCC(N)C(=O)O (centres undefined),,-12.1% (inactive)
CCC1(C)CC(=O)NC(=O)C1,,9.63% [at 54.9 µM] (inactive)
S=C(S)N1CCNCC1,,-0.65% (inactive)
NCC(O)c1cccc(O)c1 (centres undefined),,-9.56% (inactive)
C=CCC1(C(C)CCC)C(=O)N=C(S)NC1=O (centres undefined),,-0.652% (inactive)
COc1ccc(CNC(=O)/C=C/c2ccc3[nH]cc(CCN(C)C)c3c2)cc1,,-5.6% (inactive)
CCOc1ccc2c3c1O[C@H]1[C@@H](O)C=C[C@H]4[C@@H](C2)N(C)CC[C@@]341,,-8.08% (inactive)
CC(Cc1ccccc1)NC=O (centres undefined),,-1.85% (inactive)
O=P(O)(O)C(Cl)(Cl)P(=O)(O)O,inactive,
C[N+]1(C)CCCCC1COC(=O)C(O)(c1ccccc1)c1ccccc1 (centres undefined),,-2.24% (inactive)
CC(=O)OC1CN2CCC1CC2 (centres undefined),,2.7% (inactive)
CCC1(CC)C(=O)NC(=O)N(C)C1=O,,-0.485% (inactive)
Clc1cc(I)cc(Cl)c1NC1=NCCN1,,-3.62% (inactive)
CCON=O,,-0.412% (inactive)
COc1ccc2c(c1O)-c1cccc3c1[C@@H](C2)N(C)CC3,,-5.45% (inactive)

Compound,Potency,"activity change, negative = inhibition"
CCC(=O)O[C@@](Cc1ccccc1)(c1ccccc1)[C@@H](C)CN(C)C,,3.33% [at 54.9 µM] (inactive)
c1csc(C2(N3CCCCC3)CCCCC2)c1,,-10.3% (inactive)
C=CCN1C[C@@H](C)N([C@H](c2ccc(C(=O)N(CC)CC)cc2)c2cccc(OC)c2)C[C@@H]1C,,0.0898% (inactive)
NC(C(=O)O)c1cc(=O)[nH]o1 (centres undefined),,4.23% (inactive)
CCN(CC)C(=O)/C(Cl)=C(\C)OP(=O)(OC)OC,,0.697% (inactive)
O=[N+]([O-])c1ccc2nc(N3CCNCC3)ccc2c1,,-1.12% (inactive)
N#C/C(=C/c1ccc(O)c(O)c1)C(N)=S,,-7.77% (inactive)
NC(N)=Nc1ccc2[nH]c3c(c2c1)C[C@@]1(O)[C@H]2Cc4ccc(O)c5c4[C@@]1(CCN2CC1CC1)[C@H]3O5,79.4 µM (active),
O[C@H]1[C@H]2[C@H](O)CCCN2C[C@H]1O,,-0.925% (inactive)
CP(=O)(O)C1=CCNCC1,,-12.1% (inactive)
NC(Cc1cc(O)c(O)cc1O)C(=O)O (centres undefined),14.1 µM (active),
COc1cc(CC(C)N)c(OC)cc1I (centres undefined),,-11.5% (inactive)
Cc1sc2ccccc2c1CC1=NCCN1,inactive,
OC(c1ccccc1)(c1ccccc1)C1CN2CCC1CC2 (centres undefined),,-3.45% (inactive)
CCC(C)(S(=O)(=O)CC)S(=O)(=O)CC,,-13.5% (inactive)
COC1=CC=C2[C@H]3Cc4ccc(OC)c5c4[C@@]2(CCN3C)[C@H]1O5,,-13% [at 54.9 µM] (inactive)
CNC(=O)Oc1ccccc1C(=O)Nc1ccccc1,,-7.71% (inactive)
C[C@H](N)CN1CCc2ccc(Br)cc21,,3.66% (inactive)

# Tested on: not listed separately
# Test: qHTS for Inhibitors of ATXN expression: Validation of Cytotoxic Assay (AID 588349)
# Conditions: cytotoxicity counter-screen for ATXN expression inhibitors, cell viability; series mostly up to 57.1 µM; activity change, negative = cytotoxicity: at the top concentration
# In short: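 Read-out: ATP-based luminescence (CellTiter Glo) reflecting viability of HEK293 cells after 72 hr incubation at 37 degrees C with a concentration series of each compound.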
row,Compound,"activity change, negative = cytotoxicity"
1,C=CCN(C1=NCCN1)c1c(Cl)cccc1Cl,-9.54% (inactive)
2,COc1ccc(CNC(=O)/C=C/c2ccc3[nH]cc(CCN(C)C)c3c2)cc1,-23.2% (inactive)
3,Clc1cc(I)cc(Cl)c1NC1=NCCN1,-17.3% (inactive)
4,C=CCN1C[C@@H](C)N([C@H](c2ccc(C(=O)N(CC)CC)cc2)c2cccc(OC)c2)C[C@@H]1C,-1.16% (inactive)
5,NC(C(=O)O)c1cc(=O)[nH]o1 (centres undefined),-7.71% (inactive)
6,CP(=O)(O)C1=CCNCC1,-2.62% (inactive)
7,Cc1sc2ccccc2c1CC1=NCCN1,-21% (inactive)
